Experimental data published in PubChem BioAssay (NCI).
About 83,000 compounds went through this panel and 20% of them were active in at least one assay; those are over-represented in the sample as a whole.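 96-well plates, one dose, 48 hours. Percent growth reported; active if below 10.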 The source made the active and inactive calls.

Tests used:
Assay in all cases: NCI-60 one-dose screen, 48 h (100 = growth as untreated, 0 = no growth, -100 = all killed)
[1] = tested on: DU-145 prostate
[2] = tested on: K-562 leukemia
[3] = tested on: MALME-3M melanoma
[4] = tested on: MDA-MB-231 breast
[5] = tested on: RXF 393 renal
[6] = tested on: SF-268 CNS
[7] = tested on: SF-295 CNS
[8] = tested on: SF-539 CNS
[9] = tested on: UACC-257 melanoma
[10] = tested on: M14 melanoma

Measured: growth

COc1cc(CO)cc2cc3ccccc3nc12
inactive: [1]; 10 µM unless noted 106% | [2]; 10 µM unless noted 90.7% | [3]; 10 µM unless noted 112% | [4]; 10 µM unless noted 101% | [5]; 10 µM unless noted 115% | [6]; 10 µM unless noted 100% | [7]; 10 µM unless noted 102% | [8]; 10 µM unless noted 102% | [9]; 10 µM unless noted 105% | [10]; 10 µM unless noted 105%

COc1ccc(-c2nc(Cl)c3c(C)nn(-c4ccc(F)cc4)c3n2)cc1
inactive: [1]; 10 µM unless noted 111% | [2]; 10 µM unless noted 100% | [3]; 10 µM unless noted 115% | [4]; 10 µM unless noted 106% | [5]; 10 µM unless noted 122% | [6]; 10 µM unless noted 106% | [7]; 10 µM unless noted 107% | [8]; 10 µM unless noted 111% | [9]; 10 µM unless noted 91.9% | [10]; 10 µM unless noted 100%

CC(=O)/C=C/c1ccc(OCc2ccc(C(C)(C)C)cc2)cc1
active: [4]; 100 µM -39.2% | [5]; 100 µM 1.8% | [9]; 100 µM 2.75%
inactive: [1]; 10 µM 89% | [1]; 100 µM 61% | [2]; 10 µM 39.1% | [2]; 100 µM 13.4% | [3]; 10 µM 86.4% | [3]; 100 µM 29% | [4]; 10 µM 84.2% | [5]; 10 µM 94.6% | [6]; 10 µM 94.2% | [6]; 100 µM 42.3% | [7]; 10 µM 69.6% | [7]; 100 µM 27.2% | [8]; 10 µM 78.4% | [8]; 100 µM 34.1% | [9]; 10 µM 70.6% | [10]; 10 µM 67% | [10]; 100 µM 10.5%

O=C1C=C(Nc2ccccc2)c2ncccc2C1=O
active: [1]; 10 µM unless noted -95.4% | [2]; 10 µM unless noted -48% | [3]; 10 µM unless noted -91.3% | [4]; 10 µM unless noted -18% | [5]; 10 µM unless noted -96.4% | [6]; 10 µM unless noted -61.9% | [7]; 10 µM unless noted -97.5% | [8]; 10 µM unless noted -87.3% | [9]; 10 µM unless noted -97.7% | [10]; 10 µM unless noted -86.3%

CC/C(=C(/c1ccc(O)cc1)c1ccc(OCCN2CCCCCC2)cc1)c1ccc(Cl)cc1
active: [2]; 10 µM unless noted -21.5%
inactive: [1]; 10 µM unless noted 82.9% | [3]; 10 µM unless noted 47.5% | [4]; 10 µM unless noted 88.4% | [5]; 10 µM unless noted 63.7% | [6]; 10 µM unless noted 63.4% | [7]; 10 µM unless noted 87.8% | [8]; 10 µM unless noted 78.2% | [9]; 10 µM unless noted 87.3% | [10]; 10 µM unless noted 17%

C[N+]1=C(/C=C\C=C\c2ccccc2)C(C)(C)c2ccccc21
inactive: [1]; 10 µM unless noted 48.7% | [5]; 10 µM unless noted 38% | [6]; 10 µM unless noted 38.5% | [7]; 10 µM unless noted 72.4% | [10]; 10 µM unless noted 20.5%
active: [2]; 10 µM unless noted 4.69% | [3]; 10 µM unless noted -17.8% | [4]; 10 µM unless noted 9.89% | [8]; 10 µM unless noted 8.59% | [9]; 10 µM unless noted 8.91%

CC(=O)/C=C/c1ccc(OCc2ccc(Cl)cc2)cc1
active: [3]; 100 µM -1.84% | [4]; 100 µM 9.42% | [9]; 100 µM -1.1%
inactive: [1]; 10 µM 96.6% | [1]; 100 µM 52.9% | [2]; 10 µM 79.1% | [2]; 100 µM 26.1% | [3]; 10 µM 110% | [4]; 10 µM 117% | [5]; 10 µM 105% | [5]; 100 µM 55.5% | [6]; 10 µM 101% | [6]; 100 µM 52.3% | [7]; 10 µM 99.1% | [7]; 100 µM 39.9% | [8]; 10 µM 109% | [8]; 100 µM 44.4% | [9]; 10 µM 86.6% | [10]; 10 µM 98.2% | [10]; 100 µM 36.1%

Nc1n[nH]c2cccc(C#Cc3cccc(C(=O)Nc4ccc(CN5CCOCC5)c(C(F)(F)F)c4)c3)c12
inactive: [1]; 10 µM unless noted 69.5% | [4]; 10 µM unless noted 28.8% | [6]; 10 µM unless noted 55% | [9]; 10 µM unless noted 40.1%
active: [2]; 10 µM unless noted 4.19% | [3]; 10 µM unless noted -3.92% | [5]; 10 µM unless noted -4.45% | [7]; 10 µM unless noted 2.26% | [8]; 10 µM unless noted -54.5% | [10]; 10 µM unless noted 5.11%

Nc1ccc(-c2ccc(N)c(Br)c2)cc1Br
inactive: [1]; 10 µM unless noted 68.1% | [2]; 10 µM unless noted 22.4% | [3]; 10 µM unless noted 55.4% | [4]; 10 µM unless noted 51.8% | [5]; 10 µM unless noted 57.5% | [6]; 10 µM unless noted 44.3% | [7]; 10 µM unless noted 62.8% | [8]; 10 µM unless noted 29.5% | [9]; 10 µM unless noted 78.1% | [10]; 10 µM unless noted 26.9%

COc1c(O)c(O)cc2c3c(oc12)CC(c1ccc2c(c1)OCO2)CC3=O (stereo not given)
inactive: [1]; 10 µM unless noted 68.8% | [2]; 10 µM unless noted 17.2% | [3]; 10 µM unless noted 95.7% | [4]; 10 µM unless noted 70.5% | [5]; 10 µM unless noted 105% | [6]; 10 µM unless noted 53.9% | [7]; 10 µM unless noted 101% | [8]; 10 µM unless noted 67.6% | [9]; 10 µM unless noted 55.3% | [10]; 10 µM unless noted 23.3%

CCNC(=S)n1nc(SC)c(C(=O)OCC)c1N
inactive: [1]; 10 µM unless noted 102% | [2]; 10 µM unless noted 85.5% | [3]; 10 µM unless noted 106% | [4]; 10 µM unless noted 92.5% | [5]; 10 µM unless noted 107% | [6]; 10 µM unless noted 92% | [7]; 10 µM unless noted 98.1% | [8]; 10 µM unless noted 93.1% | [9]; 10 µM unless noted 120% | [10]; 10 µM unless noted 107%
